Screening results as filed in PubChem BioAssay.
DUSP3 inh – inhibitors of human VHR1 phosphatase (DUSP3); P51452; recombinant VHR phosphatase, pNPP absorbance; inhibition, % at 13.3 µM; 290,000 compounds, 0.52% hits; in the data active = inhibition above about 50%
Target sequence (P51452 whole entry, looked up): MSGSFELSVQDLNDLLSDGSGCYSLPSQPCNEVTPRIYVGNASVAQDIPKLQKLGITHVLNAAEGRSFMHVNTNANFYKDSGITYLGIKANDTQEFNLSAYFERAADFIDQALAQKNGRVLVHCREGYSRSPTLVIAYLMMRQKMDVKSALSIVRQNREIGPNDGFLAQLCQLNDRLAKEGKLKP
MazF activator – increases E. coli MazEF RNase cleavage of RNA; FAM/BHQ RNA-DNA oligo cleavage fluorescence, 5 h; activation, % at 20 µM; 350,000 compounds, 0.32% hits; P0AE70; AID 504720; in the data active = activation above about 50%
Target sequence (P0AE70 whole entry, looked up): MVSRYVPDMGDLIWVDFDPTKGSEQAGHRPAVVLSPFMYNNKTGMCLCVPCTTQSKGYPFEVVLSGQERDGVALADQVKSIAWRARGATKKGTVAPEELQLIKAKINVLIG
Autofluor counter – flagged as autofluorescent in microsphere protease counterscreen. compound autofluorescence counterscreen, microsphere flow cytometry; active compounds read high. fluorescence intensity (test concentration not listed). 360,000 compounds, 3.1% hits. AID 624483; in the data active = fluorescence intensity above about 16000; inconclusive = no clear call, values can overlap the other calls
Anthrax LF inh2 – anthrax lethal factor protease inhibition | inhibition, % at 10 µM | 360,000 compounds, 0.12% hits | P15917 | multiplex microsphere protease cleavage assay, LF; also: plate controls were buffer without enzyme for full effect and enzyme alone for no effect
BoNT-F LC inh – blocks Botulinum neurotoxin F light chain protease. inhibition, % at 10 µM. Multiplex microsphere protease cleavage assay, flow cytometry. 360,000 compounds, 0.22% hits; in the data active = inhibition above about 35%, passing the limit was not always enough; inconclusive = no clear call, values can overlap the other calls; also: plate controls were buffer without enzyme for full effect and enzyme alone for no effect
BoNT A protease – inhibitors of Botulinum neurotoxin A light chain protease; multiplex microsphere protease substrate cleavage, flow cytometry; 360,000 compounds, 0.17% hits; inhibition, % at 10 µM; also: plate controls were buffer without enzyme for full effect and enzyme alone for no effect
An asterisk follows results filed as active; ? = inconclusive; · = no result given. The list is not random: actives were taken first. Their share in the collection is about 4.1%. Rule as the data show it, unless noted: active = inhibition above about 30%; inconclusive = no clear call, values can overlap the other calls; inactive = below that.

SMILES | DUSP3 inh | MazF activator | Autofluor counter | Anthrax LF inh2 | BoNT-F LC inh | BoNT A protease
Cc1nn(C)cc1CNC(=O)c1cccc(Br)c1 | -5 | 12 | 3431 | 0 | 12 | 1
Cc1ccc(C(=O)Nc2c3c(nn2C(C)(C)C)CS(=O)(=O)C3)cc1[N+](=O)[O-] | 30 | 7 | 4141 | 2 | 4 | 1
O=C(Nc1ccc(Oc2ccccc2)nc1)C1CCCCN1Cc1ccco1 (stereo not drawn) | 18 | 5 | 4674 | 1 | 4 | 2
Cc1ccc(CNc2oc(COc3ccccc3Cl)nc2C#N)cc1 | -7 | -19 | 2314 | -4 | -12 | -1
O=C(CSc1ncn(-c2ccccc2)n1)N1CCN(c2ccccc2)CC1 | -25 | 2 | 4608 | 2 | 10 | 1
NC1=NC(=O)C(CC(=O)Nc2ccc3c(c2)OCO3)S1 (stereo not drawn) | 13 | 5 | 2345 | -2 | -6 | 0
Cc1nc(C(=O)Nc2cc(Cl)ccc2Cl)nn1-c1cc(OC(C)C)c(Cl)cc1Cl | 10 | -3 | 24341* | -1 | 1 | -1
Nc1nc(SCc2ccc(Cl)cc2Cl)n[nH]1 | 18 | 15 | 2459 | -3 | -10 | 0
Cc1ccc(-c2nc(N/N=C/c3ccccc3[N+](=O)[O-])c3ccccc3n2)cc1 | 28 | 33 | 16971* | 0 | 2 | -2
CSc1ccc(N2CCN(CCCNC(=O)Nc3ccccc3F)CC2)cc1 | -20 | 8 | 24815* | -2 | -8 | -4
O=C(COC(=O)Cc1ccccc1)NC12CC3CC(CC(C3)C1)C2 | 29 | -1 | 3584 | -2 | -40 | -1
COc1ccccc1OC(C)C(=O)Nc1ccc2c(c1)OCCO2 (stereo not drawn) | 56* | 8 | 6038 | -2 | 3 | 0
O=C(CSc1nnc(-c2ccco2)n1CC1CCCO1)N1CCCCC1 (stereo not drawn) | 6 | 7 | 21580* | 1 | 2 | 2
O=C(COc1cc2oc(=O)c3c(c2cc1Cl)CCC3)N1C[C@H]2C[C@@H](C1)c1cccc(=O)n1C2 | 16 | -17 | 5451 | -3 | -4 | -1
CC(=O)c1cnc(N2CCCCC2)nc1C | -19 | -1 | 21581* | 0 | 4 | 2
CC(NC(=O)CN1C(=O)NC2(CCCCCC2)C1=O)c1ccccc1Cl (stereo not drawn) | · | -1 | 3286 | 2 | 2 | 0
CC1Oc2ccccc2N(CC(=O)N2CCc3ccccc32)C1=O (stereo not drawn) | 32 | -13 | 23145* | -4 | 0 | 1
CC(=O)c1ccc(-c2cccc([C@H]3[C@@H]4C=CC[C@@H](C)[C@@H]4C(=O)N3Cc3ccccc3)c2)cc1 | · | -2 | 3888 | -2 | -6 | -1
c1ccc2c(COn3nnc4ccccc43)cccc2c1 | 10 | -10 | 21859* | 1 | 0 | 2
C=C(C)CSc1nnc([C@@H](N)Cc2c[nH]c3ccccc23)o1 | 17 | -3 | 19997* | -2 | -6 | ?
COc1ccc(S(=O)(=O)Oc2ccc3c(c2)O/C(=C\c2cccnc2)C3=O)cc1 | 25 | 1 | 23126* | -2 | -2 | ?
O=C(CNc1ccc(Br)cc1)Nc1ccc(S(=O)(=O)N2CCCCC2)cc1 | · | -12 | 3918 | -9 | 2 | 0
C/C(=N\NC(=O)C(C)Oc1ccc([N+](=O)[O-])cc1)c1ccccn1 (stereo not drawn) | 31 | 5 | 24747* | -5 | -4 | ?
CCOC(=O)C[C@H]1c2cc(C(F)(F)F)ccc2S(=O)(=O)N1C(C)C | · | 2 | 3956 | 1 | 0 | 0
CCCCCC/C=N/Nc1nnc(Cc2ccc(OC)c(OC)c2)c(=O)[nH]1 | -2 | 0 | 3302 | -7 | -19 | -7
SMILES | DUSP3 inh | MazF activator | Autofluor counter | Anthrax LF inh2 | BoNT-F LC inh | BoNT A protease
COc1ccc(N(CC(=O)NC2CCS(=O)(=O)C2)S(=O)(=O)c2ccc(Cl)c(Cl)c2)cc1 (stereo not drawn) | · | -2 | 4930 | 5 | 7 | 1
CSC1=N/C(=C\c2ccc(F)cc2)C(=O)S1 | 14 | -4 | 2623 | -2 | -5 | 0
O=C(NC1CCCCC1)C(c1ccnc2ccccc12)N1CCc2ccccc2C1 (stereo not drawn) | · | · | 4218 | 3 | 12 | 2
Cc1ccccc1N(Cc1ccccc1F)S(C)(=O)=O | 14 | -4 | 23221* | 0 | -1 | 1
COc1cc2nc(SCc3ccc(F)cc3)n(Cc3cccs3)c(=N)c2cc1OC | 9 | -5 | 20501* | -1 | -3 | ?
O=C(NCc1ccco1)c1cccc2c(-c3ccc(F)c(F)c3)coc12 | · | · | 3997 | -10 | -5 | -1
Cc1cccc(C)c1-n1nnnc1C1(C)CCC(=O)N1CCc1ccc(O)cc1 (stereo not drawn) | · | · | 6263 | -1 | -8 | 0
O=C(O)c1c2c(nc3ccccc13)/C(=C/c1cccc([N+](=O)[O-])c1)CCC2 | 1 | 7 | 5524 | 0 | 4 | 1
O=C(NCc1ccc2c(c1)OCO2)c1cccc(S(=O)(=O)N2CCCCC2)c1 | 0 | 2 | 17025* | -1 | -3 | ?
CCCCNC(=O)C1(C)CCN1Cc1cccc2c(OC)cc(C(=O)OCC)cc12 (stereo not drawn) | · | · | 3029 | -2 | -4 | -1
Fc1ccc(COc2ccc(Br)cc2CNCc2ccncc2)cc1 | 10 | -1 | 8031 | -1 | -6 | 0
Cc1sc2nc(SCC(=O)N(C)c3ccccc3)n(C)c(=O)c2c1C | -23 | 4 | ? | 1 | 1 | -2
Cc1ccc(-n2c(Cn3nc(C(F)F)cc3C(F)F)n[nH]c2=S)cc1 | 19 | 1 | 22572* | 2 | 2 | 2
CC(C)NS(=O)(=O)c1ccc(OCC(=O)NCCC2=CCCCC2)cc1 | 13 | -3 | 11035 | -1 | 0 | 0
O=C(NCc1ccco1)c1ccc2c(=O)n(Cc3ccco3)c(SCC(=O)N3CCCC3)nc2c1 | 3 | -14 | 21141* | -1 | 0 | -1
O=C(NC1CCCC1)C(c1ccccn1)N(C(=O)c1csnn1)C1CC1 (stereo not drawn) | 0 | -9 | 16748* | -2 | -7 | -2
Cc1cc2nc3c(nc2cc1C)C1(C(=O)O)CCC3(C)C1(C)C (stereo not drawn) | -12 | -3 | 4611 | 0 | 3 | 2
CCOC(=O)c1sc2nc(CC(=O)OC)nc(NCc3ccc(F)cc3)c2c1C | 27 | -1 | 16799* | -3 | -3 | -3
O=C1[C@H]2[C@@H](c3ccc(C(F)(F)F)cc3)N[C@]3(CCCN(Cc4ccc(F)cc4)C3=O)[C@H]2C(=O)N1Cc1ccccc1 | · | 8 | 3864 | -4 | -12 | 0
COc1ccc(C2C(=O)N(CCc3ccccc3)CC(=O)N2C2CCCCC2)cc1 (stereo not drawn) | 37 | -2 | 25113* | -4 | -6 | -3
Cc1cc(C)cc(OCC(=O)Nc2cccc(C(=O)O)c2)c1 | 35 | 2 | 17933* | 0 | -9 | ?
Cc1ccn2c(C(=O)N/N=C\c3cccs3)c(C)nc2c1 | -4 | 5 | 21815* | 2 | 0 | 2
CCn1c(-c2cc(-c3cccc(OC)c3)nc3ccccc23)n[nH]c1=S | 6 | -4 | 19974* | -4 | 2 | 2
CC(C)n1c(=O)c2ccccc2n1Cc1cn(C2CCCC2)nn1 | · | · | 5630 | -1 | -1 | 0
